High-throughput results deposited in PubChem BioAssay by National Center for Advancing Translational Sciences (NCATS).
Sampled rows, rich in hits. Any-hit rate of the full collection: about 2.4%.
HepG2 viability: qHTS for Inhibitors of TGF-b: Cytotox Counterscreen; HepG2 CAGA-GFP viability, ATP luminescence, 18 h; Potency, µM (titrated, usually from 46.1 µM), for the others: top-dose activity change, negative = cytotoxicity, hits mostly cytotoxic; 0.76% of 410,000 active
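CellTiter-Glo luminescence gave cytotoxicity after 18 hours at 37 degrees C. The cells were HepG2 CAGA-GFP in 1% FBS DMEM, stimulated with 500 pg/mL TGF-beta after compound addition. %Activity was normalised to no-cell wells (complete cell-killing) and DMSO (no toxicity), and curves were fitted and classified.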
TGFb inhibitor: qHTS for Inhibitors of TGF-b; Potency, µM (highest dose often 46.1 µM), inactives show at the highest dose activity, negative = inhibition, actives largely listed as inhibitors; AID 588855, 2011; 1.2% of 410,000 active; HepG2 CAGA-GFP TGF-b/SMAD3 reporter, GFP fluorescence, 18 h; TGF-beta stimulated, 500 pg/mL final; further: on the % scale 0 is the no-effect control and ±100 the full control effect; nearly all actives have a fitted effect of over 65% in size
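Inhibition was scored as loss of TGF-beta-induced (500 pg/mL final, 18 hours, 37 degrees C) GFP in HEPG2 cells carrying a CAGA-GFP reporter, in DMEM with 1% FBS. Well GFP was summed per cell; Activity was normalised to unstimulated and stimulated DMSO wells, then concentration-response fitting.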
ATXN viability: Viability Counterscreen for Primary qHTS for Inhibitors of ATXN expression | S2 cells (HEK-293 line with an ATXN2-luciferase reporter) viability, CellTiter-Fluor protease fluorescence, 24 h | Potency, µM (series often up to 56.7 µM), usual class: cytotoxic | 0.49% of 400,000 active | AID 651635, 2014; further: nearly all actives have a fitted effect of over 40% in size
Anesthetic bind: qHTS Assay for Identification of Novel General Anesthetics; 0.074% of 350,000 active; Ferritin light chain (Equus caballus), P02791; AID 485281, 2010; Potency, µM (series often up to 77.5 µM), inactives show top-dose activity change, negative = displacement, hits mostly inhibitors; apoferritin/1-aminoanthracene competitive binding, fluorescence; further: on the % scale 0 is the no-effect control and ±100 the full control effect; nearly all actives have a fitted effect of over 20% in size
Target sequence (P02791 2-175 limits assumed): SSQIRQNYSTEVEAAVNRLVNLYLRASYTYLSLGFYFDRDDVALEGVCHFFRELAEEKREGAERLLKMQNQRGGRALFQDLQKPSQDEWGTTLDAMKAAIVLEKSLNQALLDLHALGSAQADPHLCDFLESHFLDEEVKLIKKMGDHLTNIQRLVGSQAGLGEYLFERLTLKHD
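Apoferritin-based anesthetic binding model; compound displacement of fluorescent 1-AMA measured as endpoint fluorescence after 10 minutes at room temperature, scaled to free-ligand and complex controls.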
ATXN2 expr inh: Primary qHTS for Inhibitors of ATXN expression; HEK-293 ATXN2-luciferase reporter, luminescence, 24 h; Potency, µM (titrated, usually from 57 µM), for inactives: top-dose activity change, negative = inhibition, usual class: inhibitors; 0.72% of 360,000 active; further: on the % scale 0 is the no-effect control and ±100 the full control effect; nearly all actives have a fitted effect of over 55% in size
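ATXN2-luciferase reporter cells (luciferase flanked by upstream and downstream ATXN2 gene portions) were treated 24 h at 37 °C with compounds at up to 57 uM. SteadyGlo luminescence gave expression; GF-AFC fluorescence gave viability.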
* = called active by the depositor; i = inactive; ? = inconclusive; nt = no result given; ! = not confirmed by another sample; [ ] = another dose, or the depositor's remark. The call rests on the fitted dose curve; in most records, active means well fitted curve in the direction sought with a large enough effect; inconclusive means small, poorly fitted or top-dose-only effect, or another doubt; inactive means no such curve, though single readings can be large; an effect the other way counts as inactive or inconclusive. Potency means the concentration at half of the fitted maximal effect.

SMILES	HepG2 viability	TGFb inhibitor	ATXN viability	Anesthetic bind	ATXN2 expr inh
CC(=O)N1N=C(c2ccc(C)cc2)OC1c1ccc(Br)cc1 (stereo not given)	-11%	2%	i	-1%	48%
Cc1c(N=Nc2c(-c3ccc([N+](=O)[O-])cc3)[nH]n(C(N)=S)c2=O)cccc1[N+](=O)[O-]	-23%	8.9µM*	?	-10%	?
CCOc1cc(/C=C2/C(=O)ON=C2C)ccc1O	-4%	3%	i	-5%	14%
CCN1CCN(Cc2ccc(NC(=O)c3cc(NC(=O)c4cncc(-c5cccs5)c4)cc(OC)c3)cc2C(F)(F)F)CC1	14µM*!	14µM*	35µM*	?	25µM*!
CCOc1ccccc1Nc1ccnc2cc(Cl)ccc12	-15%	?	?	-13%	?
CN(Cc1cccc(C(F)(F)F)c1)C(=O)C1CCC(=O)N(CC2CCCCC2)C1 (stereo not given)	-38%	?	?	3%	nt
COc1cc(/C=C/C(=O)c2ccc3c(c2)OCO3)cc(OC)c1OC	22µM*	18µM*	?	nt	?
COC(=O)[C@@]1(Cc2ccc(OC)cc2)[C@H]2c3cc(C(=O)N(C)C)n(Cc4c(CO)[nH]cc(C)c4=O)c3C[C@H]2CN1C(=O)c1ccccc1	-1%	3%	i	8%	1%
CN(C)c1oc(-c2ccc(COc3ccccc3)o2)nc1C#N	-14%	-10%	i	172%	-21%
CCCCCCCCCCOC(=O)Cn1c(COc2ccccc2)[n+](C)c2ccccc21	-109%	11µM*	?	-19%	nt
C[C@H](NCc1ccc(OCc2cccc(F)c2)cc1)C(N)=O	nt	nt	nt	nt	19µM*
c1cc2ccc3ccc(CN4CCOCC4)c4ccc(c1)c2c34	-4%	-8%	i	6%	26%
O=C1C=CC(=O)N1c1cccc(-c2ccccc2)c1	-14%	11µM*	?	-2%	8%
CCOC(=O)Cc1ccc(NC(=O)Nc2nnc(N3CCCCC3C)s2)cc1 (stereo not given)	-39%	11µM*	nt	-1%	nt
CCC(C)Sc1ccc(-c2nc3ccccn3c2NCc2ccccc2)cc1OC (stereo not given)	-60%	13µM*	?	nt	?
NC(=S)N/N=C\c1ccccc1OCc1ccccc1	-59%	?	i	-4%	-14%
Cc1nc(-c2ccccc2)sc1C1(C)CC(c2cccc([N+](=O)[O-])c2)=NO1 (stereo not given)	-22%	-15%	i	-1%	5%
Cc1c(C#N)c(NC(=O)CCl)n(Cc2ccccc2)c1C	-50%	?	8.4µM*	-9%	11µM*
O=C(Nc1cccc(-c2nc3cccnc3s2)c1)c1cccc(Br)c1	11%	-7%	i	-11%	-15%
COc1ccccc1CNC(=O)Nc1nc(C(N)Cc2ccc(Cl)cc2)cs1 (stereo not given)	-97%	?	32µM*	nt	?
CCOc1cc(/C=N/NC(N)=O)cc(Br)c1OCC(=O)Nc1cccc2ccccc12	11µM*	17%	i	-22%	-17%
COCC(=O)Nc1cc(C(=O)N2CC3CCCC2C3)c2c(c1)nc(-c1ccncc1)n2C (stereo not given)	nt	nt	i	nt	nt
COc1ccc(Br)cc1/C=N/NC(=O)c1cc(Br)ccc1O	nt	nt	nt	0%	nt
Cc1ccccc1OCc1nc(-c2ccc(NC(=O)c3ccco3)cc2)no1	-24%	-1%	?	-3%	-3%
CCOc1ccc2nc(N3CCCC(C(=O)NCCc4ccc(OC)cc4OC)C3)sc2c1 (stereo not given)	-53%	18µM*	nt	35%	nt
SMILES	HepG2 viability	TGFb inhibitor	ATXN viability	Anesthetic bind	ATXN2 expr inh
COc1ccc(CC(N)c2csc(NC(=O)Nc3ccc(OC)cc3)n2)cc1 (stereo not given)	-82%	?	?	nt	?
COC1C=CC=C(C)C(=O)NC2=CC(=O)C(N)=C(CC(C)CC(OC)C(O)C(C)C=C(C)C1OC(N)=O)C2=O (stereo not given)	-78%	-93%	?	nt	0.24µM*
COc1ccccc1CCN1CCCC(CN(C)C(=O)c2ccoc2)C1 (stereo not given)	-8%	-4%	i	-4%	-11%
O=C(CNC(=O)c1ccccc1Br)N/N=C/c1cc(Br)ccc1O	-8%	-17%	i	?	10µM*
CCc1nnc(SCc2cccc(Cl)c2)c2cc3sccc3n12	-42%	nt	nt	79%	nt
COc1ccc(OS(=O)(=O)c2c(C)noc2C)cc1	-7%	2%	i	-3%	4%
CC(=O)Nc1ccc(S(=O)(=O)/N=C2\C(=O)c3ccccc3C([O-])=C2n2cc[n+](-c3ccccn3)c2)cc1	-131%	?	?	7%	nt
O=C(CCS(=O)(=O)c1ccc(Br)cc1)NC1CCCCCC1	-20%	-26%	i	1%	nt
Cc1cc(=O)oc2cc(OCC3CC(c4ccc(Cl)cc4)=NO3)ccc12 (stereo not given)	-22%	-3%	i	?	-10%
CCCCCCN1C[C@H](O)[C@@H](n2cc(-c3ccc(F)cc3)nn2)C[C@@H]1c1ccc(Cl)cc1	-40%	?	?	nt	?
CS(=O)(=O)c1ccc(/C=C2\C=Cc3ccccc32)cc1	-26%	-18%	nt	nt	nt
CO[C@H]1CC[C@@]2(C)[C@@H](CC[C@@H]3[C@@H]2CC[C@@]2(C)[C@H]3C[C@H](C(=O)O)O[C@]23CCCO3)C1	16µM*	2%	i	nt	-5%
Cc1onc(-c2c(F)cccc2Cl)c1C(=O)OCC(=O)Nc1cccc(S(=O)(=O)N(C)C)c1	7.1µM*	?	?	nt	-31%
CCCc1cc(=O)[nH]c(SCC(=O)NCCCC(=O)OCC)n1	0.45µM*	1%	i	-8%	-5%
C[C@H]1CN([C@@H](C)CO)S(=O)(=O)c2ccc(Br)cc2O[C@H]1CN(C)Cc1ccccc1F	-60%	16µM*	?	nt	?
Cc1ccc(NC(=O)CCN2C(=O)NC3(CCCC3)C2=O)cc1	-7%	0%	i	nt	-1%
C[C@H](O)C#Cc1ccc2c(c1)O[C@@H](CN(C)Cc1ccc(-c3ccccc3)cc1)[C@H](C)CN([C@@H](C)CO)S2(=O)=O	7.1µM*	?	16µM*	nt	20µM*
CCC(=O)Nc1cc2c(cc1Cl)-c1ccccc1C2	13µM*	17%	i	nt	45%
COc1ccc2nc3ccccc3[n+]([O-])c2c1	2%	1%	nt	nt	19%
CCc1ccc(CNC(=O)C2CCCN(c3nnc(C)c4c(C)n(-c5ccccc5)nc34)C2)cc1 (stereo not given)	-51%	?	20µM*	?	?
CC1(C)CC[C@]2(C(=O)n3ccnc3)CC[C@]3(C)[C@H](C(=O)C=C4[C@@]5(C)C=C(C#N)C(=O)C(C)(C)[C@@H]5CC[C@]43C)[C@@H]2C1	-97%	?	3.8µM*	nt	3.4µM*
CCNC(=S)NNC(=O)c1cc(-c2ccc(OC)cc2)nc2ccccc12	7.9µM*	-3%	i	2%	-28%
Cc1cn2c(=O)cc(COc3cccc(NC(=O)c4ccccc4Cl)c3)nc2s1	5%	-9%	i	-15%	-2%
